Hits are enriched below; roughly 1.5% of the tested compounds scored in any of these assays.
RecA intein inh = inhibitors of M. tuberculosis RecA intein splicing | inhibition, % (no concentration beside the values) | P9WHJ3 | hit rate 0.75% among 290,000 | AID 2221 | cell-free RecA intein splicing, fluorescence; in the data active = inhibition above about 30%;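 note: 0% = vehicle wells and 100% = reference inhibitor control wells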
Target sequence (P9WHJ3 whole entry, looked up): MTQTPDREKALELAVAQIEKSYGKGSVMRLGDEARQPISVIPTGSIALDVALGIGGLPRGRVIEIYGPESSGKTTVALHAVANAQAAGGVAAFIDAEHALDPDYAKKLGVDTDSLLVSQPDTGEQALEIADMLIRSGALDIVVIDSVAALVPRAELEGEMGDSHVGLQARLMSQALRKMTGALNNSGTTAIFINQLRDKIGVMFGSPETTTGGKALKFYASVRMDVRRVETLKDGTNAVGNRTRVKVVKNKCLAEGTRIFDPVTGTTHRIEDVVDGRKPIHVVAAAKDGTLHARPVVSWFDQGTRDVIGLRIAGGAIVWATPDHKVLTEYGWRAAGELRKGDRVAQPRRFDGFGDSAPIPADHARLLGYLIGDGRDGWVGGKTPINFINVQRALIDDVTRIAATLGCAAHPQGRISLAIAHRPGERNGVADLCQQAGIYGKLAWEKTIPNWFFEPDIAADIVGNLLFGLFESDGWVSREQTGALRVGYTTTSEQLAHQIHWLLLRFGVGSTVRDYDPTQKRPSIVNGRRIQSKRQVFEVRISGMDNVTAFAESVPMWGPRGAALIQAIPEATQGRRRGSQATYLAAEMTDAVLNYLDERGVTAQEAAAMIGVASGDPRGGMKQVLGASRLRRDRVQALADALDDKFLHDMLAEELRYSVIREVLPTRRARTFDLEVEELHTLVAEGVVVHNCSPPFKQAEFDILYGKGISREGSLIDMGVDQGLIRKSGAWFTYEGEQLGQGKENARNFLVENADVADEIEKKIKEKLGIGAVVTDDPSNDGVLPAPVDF
CCHFV vOTU inh = CCHFV vOTU protease inhibition. Pep-AMC fluorescence. inhibition, % at 11.5 µM. hit rate 0.55% among 370,000; in the data active = inhibition above about 30%; note: 0% = vehicle wells with enzyme and 100% = no enzyme wells
DUSP3 inh = blocks human VHR1 dual specificity phosphatase. P51452. inhibition, % at 13.3 µM. hit rate 0.52% among 290,000. recombinant VHR phosphatase, pNPP absorbance. AID 1654; in the data active = inhibition above about 50%
SARS 3CLpro inh = SARS-CoV 3CLpro protease inhibition. recombinant SARS-CoV 3CLpro, quenched FRET peptide cleavage. inhibition, % at 6 µM. hit rate 0.14% among 290,000. AID 1706. P0C6X7; in the data active = inhibition above about 12%
* = called active by the depositor; . = not tested or not shown; ! = a repeat was not active.

SMILES	RecA intein inh	CCHFV vOTU inh	DUSP3 inh	SARS 3CLpro inh
Cc1ccnc(SC2CC(=O)N(c3ccc(C(C)C)cc3)C2=O)n1 (stereo not given)	3.6	6.6	50.7*	-0.6
O=C(CC1CCCC1)N1CCN(S(=O)(=O)c2cccc(Br)c2)CC1	.	1.4	.	.
CC(C)(C)c1ccc(C(=O)NNC(=O)C2CCCCC2)cc1	-0.4	15.8	1.3	6.3
COc1ccccc1CN1C(=O)c2cccc3cccc(c23)C1=O	-0.4	4.9	31.5	-5.5
CCn1nc(NS(=O)(=O)c2ccccc2)c2cc3ccc(C)cc3nc21	1.6	19.9	26.7	1.7
CCOC(=O)N1CCC(N(CCN(C)C)C(=S)Nc2ccc(OCC)cc2)CC1	-0.6	-11.3	53.7*	0.0
COc1cc(/C=C(\C#N)C(N)=O)ccc1OS(=O)(=O)c1ccc(C)cc1	11.2	-15.4	-1.7	6.0
O=C(CNC1=NCCC1)c1ccc(Cl)cc1	45.2*	8.9	14.7	1.3
CC(=O)Nc1ccc(S(=O)(=O)N2CCN=C2SCc2ccc([N+](=O)[O-])cc2)cc1	1.6	8.2	27.9	1.5
Cc1ccsc1/C=N/NC(=O)c1nnn(-c2nonc2N)c1C	.	6.5	56.2*	-8.4
C=CC[C@@H](CC(=O)N[C@H](CO)Cc1ccccc1)C(=O)N[C@H](COC(=O)[C@H](CC=C)CC(=O)OC(C)(C)C)Cc1c[nH]c2ccccc12	.	36.8*	.	.
N#CC1(N2CCN(C(=O)c3ccccc3)CC2)CCCCC1	-4.2	1.6	53.9*	-0.3
COc1ccc(N2CCC(CNC(=O)Nc3cccc(OC)c3)C2)cc1 (stereo not given)	-1.1	6.5	32.6	0.0
Clc1ccc2nnnc(-c3ccccc3)c2c1	56.1*	5.3	-1.5	1.2
C=CCn1c(O)c(C2=c3ccccc3=NC2=O)c2ccccc21	13.2	2.2	59.7*	-5.2
Cc1cc(C)c2c(c1)-c1cc(C)nn1C(c1ccc3c(c1)OCO3)N2 (stereo not given)	10.1	-9.5	55.6*	2.3
Cc1cccc(NC2=C(Cl)C(=O)OC2OC(=O)c2ccco2)c1 (stereo not given)	41.7*	-8.2	6.2	-1.1
CN(C)[C@@H]1C(=O)C(C(=O)NCN2CCCC2)=C(O)[C@@]2(O)C(=O)C3=C(O)c4c(O)cccc4[C@@](C)(O)C3CC12 (stereo not given in full)	3.9	.	66.4*	4.2
Cc1cccc(CCNc2nc3ccccc3n3nnnc23)c1	5.4	-12.0	22.8	2.3
COc1ccc([C@H]2C[C@H](O)[C@@H](n3cc(-c4ccc(F)cc4)nn3)CN2Cc2cccs2)cc1	.	-2.9	.	.
N/C(Cc1cccc2ccccc12)=N\OC(=O)c1cccs1	33.0*	.	-7.9	1.0
COC(=O)c1cc(NC(=O)NC2CCCCN(Cc3cccc(Cl)c3)C2=O)cc(C(=O)OC)c1 (stereo not given)	.	-2.6	.	.
O=C(COC(=O)CNC(=O)c1sc2ccccc2c1Cl)Nc1c(Cl)cc(Cl)cc1Cl	-3.4	3.3	-2.9	-4.5
COc1cccc(NCc2cc(=O)oc3cc(C)c(O)cc23)c1	-0.8	4.7	52.0*	1.6
Nc1nonc1-n1nnc(C(=O)N/N=C/c2ccc(Br)cc2)c1CSC1=NCCS1	31.5*	2.0	27.0	2.6
SMILES	RecA intein inh	CCHFV vOTU inh	DUSP3 inh	SARS 3CLpro inh
COC(=O)C1=C(C)N(Cc2cccc(C(F)(F)F)c2)C(=NCc2ccc(C(F)(F)F)cc2)NC1c1ccc(F)cc1 (stereo not given)	.	25.0	.	.
Cc1ccc(S(=O)(=O)N(C)C[C@@H]2OCc3cnnn3CCCC(=O)N([C@H](C)CO)C[C@H]2C)cc1	.	-1.0	.	.
CCOc1ccc(-n2ccnc2SCC(=O)Nc2nnc(CC)s2)cc1	1.0	8.5	54.9*	-0.5
O=[N+]([O-])c1cc(S(=O)(=O)N2CCCCC2)ccc1NCc1cccc(Cl)c1	5.3	1.8	51.3*	0.0
CC1CCCC(NC(=O)c2cccs2)C1C (stereo not given)	.	-9.8	.	.
CS(=O)(=O)n1c2ccccc2c(=O)n1-c1ccccc1CCl	.	5.4	.	.
O=C1c2c(O)cccc2C(C2OC(CO)[C@@H](O)[C@H](O)[C@H]2O)c2cc(CO)cc(O)c21 (stereo not given in full)	.	2.6	.	.
O=C(CCN1C(=O)S/C(=C\C=C\c2ccccc2)C1=O)Nc1ccc(O)cc1	5.7	12.0	3.9	-5.0
CC1(C)CC(=O)c2cc(OCC(=O)NCCCN3CCN(c4ccc(F)cc4)CC3)ccc2O1	-4.6	-25.5	52.6*	-1.1
CC(=O)Nc1ccc(NC(=O)c2cccc3ccccc23)cc1	-0.6	-12.0	59.7*	-3.0
Cc1cc(=O)oc2cc(OCC(=O)NCCc3ccccc3)ccc12	-0.2	-9.2	57.6*	-7.0
CCCC(=O)OC[C@H]1CN(C2CCCC2)S(=O)(=O)c2c(Oc3ccc(C(C)(C)C)cc3)cccc2O1	.	4.8	.	.
COc1ccc(S(=O)(=O)N2CCN(C(=O)c3cccs3)CC2)cc1	1.6	0.1	21.3	4.9
